# Measurements published in PubChem BioAssay AID1159580 (chemical genetic matrix, 2015).
# Values joined by “and” are separate entries in the source; they are usually repeats but may differ in a detail not shown here. Identical values can stand only once. About 2,000 (36%) of roughly 5,500 compounds were called active. Not shown: some 18% with an inconclusive outcome. This is one part of the list. Unmarked numbers belong to inactive results. No stated cut-off is given here; in the data, active means normalized growth mostly below about 0.91 (no sharp cut-off); inconclusive means no clear call, values can overlap the other calls; inactive means mostly above about 0.92.
# Assay: chemical genetic growth profiling, strain panel (AID 1159580);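 further: tested at 20 µM; growth read once vehicle control cultures reached saturation at 30 °C; 1 = growth at the plate median or of vehicle wells; lower values mean less growth of the strain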
# Conditions: S. cerevisiae deletion strains, growth OD
smiles,measurement,setting,value
CCCC(C)C1(CC)C(=O)N=C(S)NC1=O (stereo unspecified),normalized growth,"locus YAL013W, strain DEP1, active compounds read low",1.01
same,normalized growth,"locus YAL021C, strain ccr4, active compounds read low",0.993
same,normalized growth,"locus YAL026C, strain drs2, active compounds read low",0.994
same,normalized growth,"locus YAL030W, strain snc1, active compounds read low",0.983
same,normalized growth,"locus YBL061C, strain skt5, active compounds read low",1.01
same,normalized growth,"locus YBR009C, strain hhf1, active compounds read low",0.992
same,normalized growth,"locus YBR021W, strain FUR4, active compounds read low",1.01
same,normalized growth,"locus YBR023C, strain chs3, active compounds read low",0.989
same,normalized growth,"locus YBR171W, strain sec66, active compounds read low",0.993
same,normalized growth,"locus YBR229C, strain ROT2, active compounds read low",1.01
same,normalized growth,"locus YBR231C, strain swc5, active compounds read low",1.01
same,normalized growth,"locus YBR279W, strain paf1, active compounds read low",0.998
same,normalized growth,"locus YCL011C, strain gbp2, active compounds read low",1.01
same,normalized growth,"locus YCL016C, strain dcc1, active compounds read low",0.995
same,normalized growth,"locus YCL029C, strain bik1, active compounds read low",0.557 (active)
same,normalized growth,"locus YCL061C, strain MRC1, active compounds read low",1
same,normalized growth,"locus YCL069W, strain vba3, active compounds read low",1
same,normalized growth,"locus YCR088W, strain abp1, active compounds read low",0.984
same,normalized growth,"locus YDL005C, strain med2, active compounds read low",0.987
same,normalized growth,"locus YDL035C, strain GPR1, active compounds read low",1.02
same,normalized growth,"locus YDL040C, strain nat1, active compounds read low",0.993
same,normalized growth,"locus YDL074C, strain BRE1, active compounds read low",1.06
same,normalized growth,"locus YDL101C, strain DUN1, active compounds read low",1.01
same,normalized growth,"locus YDL134C, strain PPH21, active compounds read low",1
same,normalized growth,"locus YDL185W, strain tfp1, active compounds read low",1.01
same,normalized growth,"locus YDL192W, strain arf1, active compounds read low",0.0766 (active)
same,normalized growth,"locus YDR001C, strain nth1, active compounds read low",1
same,normalized growth,"locus YDR069C, strain doa4, active compounds read low",0.996
same,normalized growth,"locus YDR101C, strain arx1, active compounds read low",0.371 (active)
same,normalized growth,"locus YDR137W, strain rgp1, active compounds read low",0.908
same,normalized growth,"locus YDR150W, strain NUM1, active compounds read low",1.02
same,normalized growth,"locus YDR159W, strain sac3, active compounds read low",0.971
same,normalized growth,"locus YDR162C, strain NBP2, active compounds read low",1.02
same,normalized growth,"locus YDR195W, strain ref2",0.979
same,normalized growth,"locus YDR297W, strain sur2, active compounds read low",0.997
same,normalized growth,"locus YDR318W, strain mcm21, active compounds read low",0.0671 (active)
same,normalized growth,"locus YDR334W, strain swr1, active compounds read low",0.998
same,normalized growth,"locus YDR335W, strain msn5, active compounds read low",0.993
same,normalized growth,"locus YDR388W, active compounds read low",0.0597 (active)
same,normalized growth,"locus YDR392W, strain spt3, active compounds read low",0.977
same,normalized growth,"locus YDR502C, strain sam2, active compounds read low",0.0887 (active)
same,normalized growth,"locus YEL003W, strain gim4, active compounds read low",0.997
same,normalized growth,"locus YEL037C, strain rad23, active compounds read low",1
same,normalized growth,"locus YEL061C, strain CIN8 (second series), active compounds read low",0.997
same,normalized growth,"locus YEL061C, strain CIN8, active compounds read low",1
same,normalized growth,"locus YER015W, strain faa2, active compounds read low",0.998
same,normalized growth,"locus YER016W, strain bim1, active compounds read low",1.01
same,normalized growth,"locus YER110C, active compounds read low",0.157 (active)
same,normalized growth,"locus YER111C, strain swi4, active compounds read low",1.01
same,normalized growth,"locus YER155C, strain BEM2 (second series), active compounds read low",0.986
same,normalized growth,"locus YER155C, strain BEM2, active compounds read low",1.01
same,normalized growth,"locus YER167W, strain BCK2, active compounds read low",1.02
same,normalized growth,"locus YFR010W, strain ubp6, active compounds read low",1.01
same,normalized growth,"locus YGL078C, strain dbp3, active compounds read low",0.095 (active)
same,normalized growth,"locus YGL086W, strain mad1, active compounds read low",0.0546 (active)
same,normalized growth,"locus YGL167C, strain pmr1, active compounds read low",0.991
same,normalized growth,"locus YGL173C, strain kem1, active compounds read low",0.99
same,normalized growth,"locus YGL227W, strain vid30, active compounds read low",0.981
same,normalized growth,"locus YGL240W, strain doc1, active compounds read low",0.982
same,normalized growth,"locus YGL248W, strain PDE1, active compounds read low",1.01
same,normalized growth,"locus YGL253W, strain hxk2, active compounds read low",1.01
same,normalized growth,"locus YGR078C, strain PAC10, active compounds read low",1.03
same,normalized growth,"locus YGR135W, strain pre9, active compounds read low",0.0693 (active)
same,normalized growth,"locus YGR229C, strain SMI1, active compounds read low",1.01
same,normalized growth,"locus YGR252W, strain gcn5, active compounds read low",0.187 (active)
same,normalized growth,"locus YHR013C, strain ard1, active compounds read low",0.997
same,normalized growth,"locus YHR027C, strain rpn1, active compounds read low",0.996
same,normalized growth,"locus YHR030C, strain SLT2, active compounds read low",1.01 and 0.984
same,normalized growth,"locus YHR079C, strain IRE1 (second series), active compounds read low",0.407 (active)
same,normalized growth,"locus YHR079C, strain IRE1, active compounds read low",0.979
same,normalized growth,"locus YHR094C, strain hxt1, active compounds read low",0.0939 (active)
same,normalized growth,"locus YHR129C, strain ARP1, active compounds read low",1.01
same,normalized growth,"locus YHR142W, strain chs7, active compounds read low",0.986
same,normalized growth,"locus YHR200W, strain rpn10, active compounds read low",0.0912 (active)
same,normalized growth,"locus YIL066C, strain RNR3, active compounds read low",1.03
same,normalized growth,"locus YIL073C, strain SPO22, active compounds read low",1.11
same,normalized growth,"locus YIL125W, strain kgd1, active compounds read low",0.141 (active)
same,normalized growth,"locus YIR030C, strain dcg1, active compounds read low",0.185 (active)
same,normalized growth,"locus YJL092W, strain hpr5, active compounds read low",0.991
same,normalized growth,"locus YJL095W, strain BCK1 (second series), active compounds read low",0.995
same,normalized growth,"locus YJL095W, strain BCK1, active compounds read low",1 and 0.991
same,normalized growth,"locus YJL115W, strain asf1, active compounds read low",0.988
same,normalized growth,"locus YJL129C, strain trk1, active compounds read low",0.962
same,normalized growth,"locus YJL134W, strain LCB3, active compounds read low",1.01
same,normalized growth,"locus YJL154C, strain vps35, active compounds read low",0.987
same,normalized growth,"locus YJL164C, strain tpk1, active compounds read low",0.995
same,normalized growth,"locus YJL166W, strain qcr8, active compounds read low",0.975
same,normalized growth,"locus YJL168C, strain set2, active compounds read low",0.123 (active)
same,normalized growth,"locus YJL187C, strain SWE1 (second series), active compounds read low",1
same,normalized growth,"locus YJR043C, strain POL32, active compounds read low",1.02
same,normalized growth,"locus YJR066W, strain TOR1, active compounds read low",0.945
